HEK293 tox: Cytotoxic Profiling in HEK 293 Cell Line of Diverse Libraries Using Quantitative High-Throughput Screening. HEK 293 viability, ATP luminescence (CellTiter-Glo), 48-72 h. Potency, µM (titrated, usually from 115 µM), for the others: at the top dose activity change, negative = cytotoxicity, usual class: inhibitors. 94,000 tested, 6.6% active; note: nearly all actives have a fitted effect of over 60% in size
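Viability of HEK 293 cells, plated at 250 cells/well, was judged by cellular ATP after compound treatment for 48 or 72 hr. Luminescence was imaged 10 min after CellTiter-Glo addition at room temperature.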
GPT2 inhibitor: Primary qHTS assay for inhibitors of Glutamate pyruvate transaminase 2 (GPT2) | Alanine aminotransferase 2 (Homo sapiens), Q8TD30 | Potency, µM (series often up to 57.7 µM), for the others: top-dose activity change, negative = inhibition, hits mostly inhibitors | AID 1671188, 2021 | 100,000 tested, 0.25% active | Recombinant GPT2, coupled pyruvate oxidase/HRP Amplex Red fluorescence; note: nearly all actives have a fitted effect of over 60% in size
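Fluorescence of coupled pyruvate oxidase/HRP/Amplex Red system (50uM Amplex, 30 min, dark) reports pyruvate formed by GPT2. Enzyme reaction: 10ng/uL GPT2, 2mM L-alanine, 250uM a-KG, 30 min room temperature, pH 7.5; 50uM AOA control.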
NIH3T3 tox: Cytotoxic Profiling in NIH 3T3 Cell Line of Diverse Libraries Using Quantitative High-Throughput Screening; NIH 3T3 viability, CellTiter-Glo ATP luminescence, 48-72 h; 94,000 tested, 4.3% active; Potency, µM (top dose mostly 96.7 µM), for the others: at the highest dose activity change, negative = cytotoxicity, most hits filed as inhibitors; AID 1345082, 2018; note: nearly all actives have a fitted effect of over 55% in size
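Viability of NIH 3T3 cells after 48 or 72 hr compound treatment at 37 °C was assessed by CellTiter-Glo, with luminescence imaged following a 10 min room-temperature step.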
FLuc inh: Firefly luciferase inhibition profiling of diverse chemical library using quantitative high-throughput screening; purified P. pyralis luciferase, luminescence, biochemical; Potency, µM (highest dose often 115 µM), most hits filed as inhibitors; 76,000 tested, 2.5% active; AID 1347043, 2019; note: nearly all actives have a fitted effect of over 65% in size
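Luminescence read by CCD imager after adding enzyme (10nM final) to wells holding compound, titrated in qHTS. Substrates 10uM each D-luciferin and ATP; buffer 50mM Tris acetate pH 7.5, 10mM Mg acetate, Tween-20, BSA.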
hNpr1 antagonist: Natriuretic polypeptide receptor (hNpr1) antagonism - Primary qHTS | Potency, µM (titrated, usually from 46.3 µM), without a hit: at the highest dose activity change, negative = inhibition, usual class: inhibitors | HEK293 hNpr1 GloSensor cGMP, ANP-stimulated luminescence | AID 1347048, 2019 | 76,000 tested, 1.6% active; calls by dose curve; note: nearly all actives have a fitted effect of over 60% in size
Target sequence (P16066 whole entry, looked up): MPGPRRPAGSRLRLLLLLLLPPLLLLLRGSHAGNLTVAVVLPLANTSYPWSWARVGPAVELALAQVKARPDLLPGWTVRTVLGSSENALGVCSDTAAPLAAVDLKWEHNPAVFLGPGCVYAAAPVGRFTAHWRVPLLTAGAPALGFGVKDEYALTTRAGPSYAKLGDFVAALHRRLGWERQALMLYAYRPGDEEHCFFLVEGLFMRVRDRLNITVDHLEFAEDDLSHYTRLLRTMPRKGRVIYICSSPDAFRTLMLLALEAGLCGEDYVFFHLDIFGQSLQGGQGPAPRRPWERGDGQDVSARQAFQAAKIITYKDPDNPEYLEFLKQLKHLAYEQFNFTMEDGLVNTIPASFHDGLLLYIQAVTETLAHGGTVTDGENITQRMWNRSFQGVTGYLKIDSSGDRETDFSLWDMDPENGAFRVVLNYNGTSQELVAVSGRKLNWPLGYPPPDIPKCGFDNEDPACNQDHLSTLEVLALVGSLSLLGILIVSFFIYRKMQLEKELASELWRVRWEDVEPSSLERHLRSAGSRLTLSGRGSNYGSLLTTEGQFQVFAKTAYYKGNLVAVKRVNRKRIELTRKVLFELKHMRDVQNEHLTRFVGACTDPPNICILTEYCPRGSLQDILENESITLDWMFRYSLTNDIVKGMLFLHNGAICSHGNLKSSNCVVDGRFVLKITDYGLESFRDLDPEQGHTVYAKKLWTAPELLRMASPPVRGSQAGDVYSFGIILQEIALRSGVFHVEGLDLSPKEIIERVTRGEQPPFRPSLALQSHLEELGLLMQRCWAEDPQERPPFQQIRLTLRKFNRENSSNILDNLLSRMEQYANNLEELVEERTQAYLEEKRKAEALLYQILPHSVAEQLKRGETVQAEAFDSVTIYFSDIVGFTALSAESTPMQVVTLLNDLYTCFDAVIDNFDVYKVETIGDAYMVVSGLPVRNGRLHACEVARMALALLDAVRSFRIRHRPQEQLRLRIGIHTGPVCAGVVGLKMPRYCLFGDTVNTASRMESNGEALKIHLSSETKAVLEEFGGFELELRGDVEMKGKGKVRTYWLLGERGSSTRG
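HEK293 cells stably expressing human Npr1 and cGMP GloSensor pGS-40F, loaded 2 h with 2% GloSensor reagent, given compound 30 min at room temperature. Luminescence read before and 20 min after 0.1 nM hNppA.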
The depositor's hits bear a star; [ ] = dose if it differs, or a comment. A selection: hits, their analogues and other compounds. The true share with any hit is near 10%. Unless noted, calls come from the whole dose curve; as a rule, active = well fitted curve in the direction sought with a large enough effect; inconclusive = small, poorly fitted or top-dose-only effect, or another doubt; inactive = no such curve, though single readings can be large; an effect the other way counts as inactive or inconclusive. % is set by controls: 0 for no effect and ±100 for the full control effect; potency is the fitted concentration of half-maximal effect.

O=C(c1ccc2oc(-c3ccccn3)nc2c1)N1CCOCC1 was read as HEK293 tox -26%[172 µM], GPT2 inhibitor 4%[88.5 µM] and NIH3T3 tox inconclusive.
`Cc1cc(C)cc(-c2ccc(CN3CCCC(NC(=O)Nc4ccc(Cl)cc4)C3)cc2)c1` (stereo not given) gave HEK293 tox -4%, GPT2 inhibitor 5% and NIH3T3 tox -14%.
`O=C(Nc1cccc(C(F)(F)F)c1)c1nc2c(o1)CCN(Cc1ccc(F)cc1)CC2` gave HEK293 tox 28µM*, GPT2 inhibitor -39%[88.5 µM], NIH3T3 tox 28µM*, FLuc inh inactive and hNpr1 antagonist -30%[70.6 µM].
`O=C(c1ccsc1)N1CCN(c2cc(-c3ccc(Cl)cc3)[nH]n2)CC1` gave HEK293 tox inconclusive, GPT2 inhibitor inactive, NIH3T3 tox 25µM*, FLuc inh inactive and hNpr1 antagonist -26%.
For O=C(Cc1ccccn1)N1CCN(c2nccc(Nc3ccccc3F)n2)CC1 the results were HEK293 tox inconclusive, GPT2 inhibitor inactive and NIH3T3 tox inconclusive.
For COc1ccccc1N1CCN(C(=O)C2N(C(C)C)C(=O)C23CCCCC3)CC1 (stereo not given) the results were HEK293 tox inconclusive, GPT2 inhibitor -1%, NIH3T3 tox -9%, FLuc inh inactive and hNpr1 antagonist -12%.
COc1ccc(-c2nc(C)nc3c2CN([S+](=O)([O-])c2cccs2)CC3)cc1 was read as HEK293 tox inactive, GPT2 inhibitor -5% and NIH3T3 tox 28µM*.
For Cn1ncc2c(C(=O)NCCc3ccccc3)cc(-c3ccc(C(F)(F)F)cc3)nc21 the results were HEK293 tox 4% and NIH3T3 tox -18%.
For O=C(NCc1ccccc1)[C@@H]1Cc2nc[nH]c2CN1Cc1ccc(Cl)cc1 the results were HEK293 tox inconclusive, GPT2 inhibitor inactive, NIH3T3 tox inconclusive, FLuc inh inactive and hNpr1 antagonist -11%[70.6 µM].
`COc1ccc(CNC(=O)CC[C@@H]2CNC(=O)[C@@H]3C[C@H](NCc4ccccc4)CN23)cc1` gave HEK293 tox inactive, GPT2 inhibitor inactive, NIH3T3 tox inactive, FLuc inh inactive and hNpr1 antagonist 3%.
`CC1(C(=O)NCc2cnccn2)CCc2cnc(NCc3ccccc3)nc21` (stereo not given) gave HEK293 tox -4%[172 µM], GPT2 inhibitor 3%[88.5 µM], NIH3T3 tox 50µM*, FLuc inh inactive and hNpr1 antagonist 1%[70.6 µM].
`O=C(NC1CCCC1)C1CCCCN1Cc1ccc(-c2ccsc2)cc1` (stereo not given) gave HEK293 tox 25µM*, GPT2 inhibitor 0% and NIH3T3 tox inconclusive.
Screening COc1ccccc1Nc1ccnc(N2CCC(C(=O)N3CCCC3)CC2)n1 returned HEK293 tox inconclusive, GPT2 inhibitor inactive and NIH3T3 tox inconclusive.
Screening O=C(NCc1ccc(Cl)cc1)[C@@H]1Cc2nc[nH]c2CN1Cc1ccc(Cl)cc1 returned HEK293 tox 32µM*, GPT2 inhibitor 1%[88.5 µM], NIH3T3 tox 45µM*, FLuc inh inactive and hNpr1 antagonist inconclusive.
Screening O=C(Nc1cccc(-c2ccc(N3CCCC3)nn2)c1)Nc1cc(F)ccc1F returned HEK293 tox inconclusive, GPT2 inhibitor inconclusive, NIH3T3 tox inconclusive, FLuc inh 5µM* and hNpr1 antagonist inconclusive.
For O=C(Cn1cnnn1)N1CC(c2noc(C3CCCN3CC3CC3)n2)C1 (stereo not given) the results were HEK293 tox 4%, GPT2 inhibitor 2%, NIH3T3 tox 3%, FLuc inh inactive and hNpr1 antagonist 7%.
`O=C(NCC1CCCCCC1)C1CCCN(c2nccc(Nc3ccccc3F)n2)C1` (stereo not given) gave HEK293 tox 28µM*, GPT2 inhibitor -14% and NIH3T3 tox inconclusive.
For O=C(NC1CCCN(c2cc(-c3ccc(F)cc3)[nH]n2)C1)c1ccccc1 (stereo not given) the results were HEK293 tox inconclusive, GPT2 inhibitor -2%, NIH3T3 tox inconclusive, FLuc inh inconclusive and hNpr1 antagonist -13%.
For Cc1c(CNC(=O)c2ccc3nc(-c4ccc(F)cc4)cn3c2)cnn1C the results were HEK293 tox inconclusive, GPT2 inhibitor -9%, NIH3T3 tox -22%, FLuc inh 45µM* and hNpr1 antagonist -15%.
Screening O[C@@H]1C[C@@H](c2nc(-c3ccc4c(c3)OCO4)no2)N(Cc2ccc(C(F)(F)F)cc2)C1 returned HEK293 tox inconclusive, GPT2 inhibitor -5%[88.5 µM], NIH3T3 tox inconclusive, FLuc inh inactive and hNpr1 antagonist -11%[70.6 µM].
Screening COCC(=O)Nc1ccc([C@@H](O)[C@H]2COCC(=O)N2Cc2ccc(F)cc2)cc1 returned HEK293 tox inactive, GPT2 inhibitor -7%[88.5 µM], NIH3T3 tox -3%[138 µM], FLuc inh inactive and hNpr1 antagonist 2%[70.6 µM].
For Cc1ccc(CN(C(=O)c2ccco2)c2ccc(CC(=O)N(C)Cc3ccccc3)cc2)cc1 the results were HEK293 tox 32µM*, GPT2 inhibitor -3%, NIH3T3 tox inconclusive, FLuc inh inactive and hNpr1 antagonist -20%.
`Cn1ncc2c(C(=O)NCc3cccc(F)c3)cc(-c3ccc([S+](C)(=O)[O-])cc3)nc21` gave HEK293 tox inactive, GPT2 inhibitor inactive and NIH3T3 tox inactive.
Screening CCOc1cc(=O)n2c(c1C(=O)Nc1cccc(Cl)c1)CCCC2 returned HEK293 tox -5%, GPT2 inhibitor inactive, NIH3T3 tox inactive, FLuc inh inactive and hNpr1 antagonist -1%.
`O=C(Cn1cccc1-c1nc(-c2ccc3c(c2)OCO3)no1)Nc1ccccc1` gave HEK293 tox inconclusive, GPT2 inhibitor inactive, NIH3T3 tox -6%, FLuc inh inactive and hNpr1 antagonist -1%.
For COCCCn1c(=O)c(C(=O)N2CCN([S+](=O)([O-])c3cccs3)CC2)nc2cccnc21 the results were HEK293 tox -18%, GPT2 inhibitor 1% and NIH3T3 tox -21%.
COc1ccccc1CNC[C@@H]1C=C(C)[C@H](Cc2nc3c(C)cccc3[nH]2)C[C@H]1C(C)C was read as HEK293 tox inconclusive, GPT2 inhibitor -9%[88.5 µM], NIH3T3 tox 25µM*, FLuc inh inactive and hNpr1 antagonist inconclusive.

From PubChem
